Test results: the supplement of paper PMC7156485
Several values for one entry are separate records, joined by “and”; a condition that tells them apart may be missing. Equal entries are not always repeated. ± gives the standard deviation of the averaged measurements.

Columns and labels:
Details in all cases: concentration: 10 µM; 24 h
HCC1569 [1] = test: cell number relative to DMSO (% of DMSO); higher = more cells (less growth inhibition / toxicity)
Procedure, shortened: (§1)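 Cell number or H1.0 nuclear intensity appears as percent of the plate control, based on the median of replicates. Measurements came from HCC1569 and TDF cells exposed in triplicate to compounds at 10 µM for 24 h at 37 °C, then imaged in six fields per well at ×10. Positional effects were smoothed out of HCC1569 values.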

TDF [2] = test: as above
Procedure, shortened: as §1

TDF [3] = test: H1.0 immunofluorescence intensity relative to DMSO (% of DMSO); higher = stronger H1.0 induction, active = 120 or more
Procedure, shortened: as §1

HCC1569 [4] = test: H1.0 immunofluorescence intensity relative to DMSO (% of DMSO); higher = stronger H1.0 induction, active = 140 or more
Procedure, shortened: as §1
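Wherever H1.0 immunofluorescence intensity relative to DMSO is given: TDF is a line of transformed human dermal fibroblasts of mesenchymal origin.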
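Wherever cell number relative to DMSO is given: TDF denotes transformed human dermal fibroblasts of mesenchymal origin.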

SMILES	cell number (HCC1569 [1])	cell number (TDF [2])	H1.0 immunofluorescence intensity (TDF [3])	H1.0 immunofluorescence intensity (HCC1569 [4])
CCCCCCCCC=CCCCCCCCC(=O)NCCc1ccc(O)c(O)c1 [Oleoyl dopamine]	98.1	88.4	103 (inactive)	118 (inactive)
OCC1OC(n2cnc3c(NC4CCCC4)nc(Cl)nc32)C(O)C1O (stereo not drawn) [2-Chloro-N6-cyclopentyladenosine]	109	104	89.3 (inactive)	80.9 (inactive)
CN1CCN(CC(=O)N2c3ccccc3C(=O)Nc3cccnc32)CC1.Cl.Cl [Pirenzepine dihydrochloride]	107	121	97.4 (inactive)	95.9 (inactive)
OC1C=C2CCN3Cc4cc5c(cc4C(C1O)C23)OCO5 (stereo not drawn) [Lycorine]	67.4	53.3	120 (inactive)	180 (active)
NC(=O)c1ccc(N(C(N)=O)c2c(F)cccc2F)nc1-c1ccc(F)cc1F	105	104	94.8 (inactive)	90.2 (inactive)
COC(=O)C(C)(N)Cc1ccc(O)cc1.Cl (racemic) [alpha-Methyl-DL-tyrosine methyl ester hydrochloride]	101	103	93 (inactive)	94.3 (inactive)
CNCCC(Oc1ccccc1OC)c1ccccc1.Cl (stereo not drawn) [Nisoxetine.HCl]	105	101	92.1 (inactive)	109 (inactive)
Cl.FC(F)(F)c1cc(COC2CCCNC2c2ccccc2)cc(C(F)(F)F)c1 [L-733,060 hydrochloride]	91.2	91.3	108 (inactive)	118 (inactive)
CC(C)Cc1ccc(CC(=O)O)cc1 [(4-isobutylphenyl)acetic acid]	101	110	91.5 (inactive)	93.1 (inactive)
CC1(COc2ccc(CC3SC(=O)NC3=O)cc2)CCCCC1 (stereo not drawn) [Ciglitazone]	99.8	91.8	102 (inactive)	96.6 (inactive)
CCCCCC(O)C=CC1C(O)CC(=O)C1CCCCCCC(=O)O (stereo not drawn) [Prostaglandin E1]	102 ± 2	109 ± 10	92.4 (inactive)	101 (inactive)
Nc1nc(Cl)nc2c1ncn2C1OC(COP(=O)([O-])OP(=O)([O-])OP(=O)([O-])[O-])C(O)C1O.[Na+].[Na+].[Na+].[Na+] (stereo not drawn) [2-Chloroadenosine triphosphate tetrasodium]	102	99	89.5 (inactive)	83.9 (inactive)
Brc1ccc(C2CN3CCSC3=N2)cc1.O=C(O)C(=O)O (stereo not drawn) [S(-)-p-Bromotetramisole oxalate]	107	107	99.6 (inactive)	94.6 (inactive)
O=C1C(SCCO)=C(SCCO)C(=O)c2ccccc21 [2,3-bis[(2-hydroxyethyl)sulfanyl]naphthoquinone]	36.5	84.6	103 (inactive)	446 (active)
CNC1C(OC2OC(CO)C(N)C(O)C2O)OC2CC(N)C(OC3C(N)CC(N)C(O)C3O)OC2C1O (stereo not drawn) [Apramycin]	106	96.3	98.5 (inactive)	117 (inactive)
O=C(O)CCCC(O)C=CC=CC=CC(O)CC=CCCCCCO (stereo not drawn) [20-Hydroxy-leukotriene B4]	100	101	95.2 (inactive)	108 (inactive)
Cc1cc(C)c(C=C2C(=O)Nc3ccccc32)[nH]1	102	108 and 105	94.2 (inactive) and 92.7 (inactive)	115 (inactive) and 103 (inactive)
CCCCC1CCC(c2nc(-c3ccncc3)no2)CC1 (stereo not drawn) [4-[5-(4-butylcyclohexyl)-1,2,4-oxadiazol-3-yl]pyridine]	94.1	98.3	108 (inactive)	104 (inactive)
Oc1ccc(Cn2cc[nH]c2=S)cc1 [1-(4-Hydroxybenzyl)imidazole-2-thiol]	102	101	95.7 (inactive)	96.1 (inactive)
CCOC(=O)C1=C(C)NC(C)=C(C(=O)OC)C1c1cccc([N+](=O)[O-])c1 (stereo not drawn) [Nitrendipine]	97.8 ± 5.5	101 ± 10	101 (inactive)	122 (inactive)
CNc1ncnc2c1ncn2C1CC(OP(=O)([O-])O)C(COP(=O)([O-])O)O1.[NH4+].[NH4+] (stereo not drawn)	104	100	95 (inactive)	92.4 (inactive)

SMILES	cell number (HCC1569 [1])	cell number (TDF [2])	H1.0 immunofluorescence intensity (TDF [3])	H1.0 immunofluorescence intensity (HCC1569 [4])
C1COC(NC(C2CC2)C2CC2)=N1 [Rilmenidine hemifumarate]	95.7	108	89.5 (inactive)	107 (inactive)
Cn1c2ccccc2c2c3c(c4c5ccccc5n(CCC#N)c4c21)CNC3=O	94.3	30.5	90.7 (inactive)	99.5 (inactive)
OCC1OC(n2cnc3c(NC4CC5CCC4C5)ncnc32)C(O)C1O (stereo not drawn)	99.1	92.5	96.9 (inactive)	91.9 (inactive)
O=C1NC(=O)C(c2cn(CCCO)c3ncccc23)=C1c1cnccn1 [GSK-3b Inhibitor XI]	106	119	88.7 (inactive)	116 (inactive)
CCC1C(=O)N(C)c2cnc(Nc3ccc(C(=O)NC4CCN(C)CC4)cc3OC)nc2N1C1CCCC1 (stereo not drawn)	27.1	32.4	157 (active)	136 (inactive)
S=c1ccss1 [1,2-Dithiole-3-thione]	101	103	89.6 (inactive)	99.4 (inactive)
CN(C)S(=O)(=O)c1ccc2c(c1)C(=Cc1cc3c([nH]1)CCCC3)C(=O)N2	72.9	48	97.5 (inactive)	184 (active)
O=C1Nc2ccccc2C1=Cc1c(Cl)[nH]c2ccccc12 [Cdk1 Inhibitor]	56.6	9.63	149 (active)	143 (active)
NC(N)=NCc1cccc(I)c1.NC(N)=NCc1cccc(I)c1.O=S(=O)(O)O [m-Iodobenzylguanidine hemisulfate]	109	98.8	98.1 (inactive)	98.4 (inactive)
O=C(O)c1cc([N+](=O)[O-])ccc1NCCCc1ccccc1 [5-Nitro-2-(3-phenylpropylamino)benzoic acid]	105	102	91 (inactive)	88.1 (inactive)
CSc1nc(-c2ccnc(NC(C)c3ccccc3)c2)c(-c2ccc(F)cc2)[nH]1 (stereo not drawn) [p38 MAP Kinase Inhibitor III]	94.8	107	95.2 (inactive)	113 (inactive)
O=C(c1ccc(F)cc1)C1CCN(CCn2c(=O)[nH]c3ccccc3c2=O)CC1 [Ketanserin]	101	105	91.7 (inactive)	117 (inactive)
Cc1cc(C(=O)Nc2cccc(C(=O)Nc3cccc(C(F)(F)F)c3)c2)on1	100	104	99.6 (inactive)	113 (inactive)
N#Cc1ccc(N2N=C3c4ccc(C(=O)O)cc4CCC3C2C2CCCC2)cc1Cl (stereo not drawn)	101	110	85.4 (inactive)	101 (inactive)
COc1ccccc1OCC(O)CN1CCN(CC(=O)Nc2c(C)cccc2C)CC1.Cl.Cl (stereo not drawn) [Ranolazine.2HCl]	104	93.2	94.2 (inactive)	102 (inactive)
C=C1OC(CO)(n2cnc3c(N)ncnc32)C(O)C1O (stereo not drawn) [Decoyinine]	107	105	91.6 (inactive)	88.3 (inactive)
CCOC(OCC)P(=O)(O)CCCNCc1ccc(Cl)c(Cl)c1	108	95.6	98.3 (inactive)	102 (inactive)
CCCCCCCCCCCCCC=CC(O)C(CO)NCCCCCCCC (stereo not drawn) [C8 Ceramine]	105	97	95.1 (inactive)	121 (inactive)
COC(=O)NC(C(=O)NC(Cc1ccccc1)C(O)CN(Cc1ccc(-c2ccccn2)cc1)NC(=O)C(NC(=O)OC)C(C)(C)C)C(C)(C)C (stereo not drawn) [Atazanavir]	92.7	79.8	109 (inactive)	103 (inactive)
Oc1ccc(O)cc1 [Hydroquinone]	74.9 ± 1.1	76.8 ± 3.5	97.3 (inactive)	118 (inactive)
NC(=O)c1noc([C@H](CCCC2CCCCC2)CC(=O)NO)n1	73.8	95.6	99.6 (inactive)	109 (inactive)
